Screening results: PubChem BioAssay, Sanford-Burnham Center for Chemical Genomics
An excerpt weighted towards active compounds, which were near 4% of everything screened.
TIM10 inh: TIM10 yeast growth inhibition | inhibition, % at 10 µM | AID 463195 | S. cerevisiae TIM10 strain growth, BacTiter-Glo luminescence, 24 h | 330,000 tested, 1.4% active;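 active means inhibition of 40% or more at the single tested concentration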;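 further: wild-type TIM10 isogenic control strain grown at permissive 25 °C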
NALP3 yeast inh: inhibitors of NALP3 inflammasome in yeast | 330,000 tested, 0.39% active | Yeast reconstituted NLRP3/ASC/caspase-1, beta-gal luminescence, 24 h | inhibition, % at 10 µM;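 active means inhibition of 50% or more; inactive means inhibition below 50%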;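 further: plate controls were induced DMSO wells for no effect and uninduced yeast grown without galactose for full effect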
tim23-1 inh: growth inhibitors of tim23-1 mutant yeast; S. cerevisiae tim23-1 growth, BacTiter-Glo luminescence, 24 h; inhibition, % at 20 µM; 330,000 tested, 1.3% active;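 active means growth inhibition of the mutant yeast at or above 50%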;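 further: temperature-sensitive mutant grown at 25 °C; plate controls were DMSO-treated mutant yeast for no effect and medium wells lacking yeast for full effect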
NALP1 yeast inh: NALP1 inhibition; 280,000 tested, 0.61% active; S. cerevisiae NALP1/ASC/caspase-1 growth, X-gal OD620, 72 h; AID 2071; inhibition, % at 10 µM; in the data active means inhibition mostly above about 24%, no sharp cut-off; inactive means mostly below about 32%
tim10-1 inh: tim10-1 yeast growth inhibition; S. cerevisiae tim10-1 ts strain growth, BacTiter-Glo, 24 h; inhibition, % at 20 µM; 330,000 tested, 2.2% active; AID 463190;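 active means inhibition of at least 40%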;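 further: mutant grown at 25 °C; 0% = DMSO wells with yeast and 100% = wells holding no yeast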
tim10-1 conf: tim10-1 yeast growth inhibition, confirmed; inhibition, % at 20 µM; S. cerevisiae tim10-1 ts strain growth, BacTiter-Glo, 24 h; shares compounds with tim10-1 inh; 7,400 tested, 56% active;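 active means inhibition of yeast growth at or above a set limit in either of two repeat tests at 20 µM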;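 further: tim10-1 mutant grown at permissive 25 °C to find synthetic lethal compounds; 0% = DMSO yeast wells and 100% = medium wells without yeast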
* hit, by the source's call; . = not tested or not shown.

SMILES	TIM10 inh	NALP3 yeast inh	tim23-1 inh	NALP1 yeast inh	tim10-1 inh	tim10-1 conf
CCc1ccc(NC(=S)NC(=O)CC(C)C)cc1	-4.7	25.5	-14.2	22.0	13.2	.
CSc1cccc(NC(=O)c2ccc(CN3CCc4ccccc4C3)cc2)c1	16.0	31.6	4.3	7.2	8.9	.
COc1ccccc1OCCNC(=O)CCC(=O)N1CCOCC1	-7.8	12.9	4.4	.	-10.5	.
CC(NC(=S)Nc1ccc(S(=O)(=O)N2CCOCC2)cc1)C1CC2CCC1C2 (centres undefined)	23.6	10.1	42.1	8.9	48.8*	42.8*
COc1ccccc1/C=C/[C@@H]1C[C@H]2CN(Cc3cccc(Cl)c3)C(=O)[C@]23CCCN13	19.7	13.2	26.8	-5.8	43.0*	26.3
c1ccc(-c2cc3c(ccc4nonc43)nn2)cc1	-16.8	-2.3	12.2	2.0	20.5	.
CCc1noc(C)c1C(=O)Nc1nc(-c2ccc(F)cc2)c(C)s1	-4.0	12.8	23.3	6.0	5.6	.
Cn1cccc1C(=O)NC(=O)COC(=O)c1ccc(S(C)(=O)=O)c([N+](=O)[O-])c1	35.3	5.5	39.9	.	40.9*	32.5*
Cc1ccn2cc(-c3cccc(S(=O)(=O)N4CCCC4)c3)nc2c1	8.7	-76.4	26.8	-25.8	50.0*	-7.4
COc1ccccc1C/C(N)=N/OC(=O)c1ccco1	28.9	17.3	43.3	-6.2	50.0*	37.9*
COc1cccc(Oc2nc(-c3ccncc3)nc3ccccc23)c1	22.4	23.8	46.9	29.0	41.5*	21.6
COc1ccccc1NC(=O)Cn1c2ccccc2c2nc3n(c(=O)c21)CCS3	6.9	1.0	-2.0	16.0	42.0*	20.1
Cc1ccc(C(C)C)cc1C(=O)CC1(O)C(=O)N(C)c2ccccc21 (centres undefined)	32.5	-2.4	1.1	5.0	41.6*	32.5*
O=C(CNS(=O)(=O)c1c(Cl)cccc1Cl)OCC(=O)N1CCN(c2ccccc2)CC1	-7.2	7.5	8.6	13.9	16.5	.
Cc1ccc(C)c(OCCC(=O)OCC(=O)NC(=O)NC2CCCC2)c1	2.2	12.1	14.7	.	17.3	.
Cc1cccc(-c2noc(CNC(=O)c3ccc4c(c3)OCO4)n2)c1	5.8	21.4	10.0	0.3	-40.6	.
Cc1cccc(-n2nc(C(=O)c3ccco3)cc(-c3nc4ccccc4[nH]3)c2=N)c1	26.8	3.7	16.7	40.2	50.5*	25.0
O=C(Cn1nc(C(=O)O)c2ccccc2c1=O)Nc1cccc(S(=O)(=O)N2CCCCCC2)c1	-1.9	3.9	4.8	.	3.7	.
O=c1cc(-c2ccccc2)c2c(O)cc(O)cc2o1	-0.6	7.7	-2.7	-1.2	-10.1	.
CCCc1nn(C)c2c1C(c1cccnc1)C(C#N)=C(N)O2 (centres undefined)	2.9	11.3	28.6	.	41.1*	26.9
CC(C)(C)[C@@H]1C=C(C(=O)N2CCOCC2)O[C@H](OCc2ccc(CO)cc2)C1	9.6	14.2	0.4	-5.8	-7.9	.
Brc1ccc(-c2cn3nc4c(nc3n2)CCCC4)cc1	2.3	4.3	15.9	16.9	19.8	.
CC1=Nc2cc(C(=O)N3CCCCC3)ccc2Sc2ccc(C)cc21	10.2	11.1	32.1	17.7	44.8*	-0.3
COc1ccc(C2=NN(C(=O)CSc3nnc(-c4ccccc4F)o3)C(c3ccco3)C2)cc1 (centres undefined)	26.2	4.5	42.4	42.2	47.5*	37.5*
COc1ccc(/C=C2\CCCC3C2=NC(=S)NC3c2ccc(OC)cc2)cc1 (centres undefined)	24.0	3.8	49.5	9.1	46.1*	28.3
SMILES	TIM10 inh	NALP3 yeast inh	tim23-1 inh	NALP1 yeast inh	tim10-1 inh	tim10-1 conf
CCN(CC)CCN(C(=O)c1ccc2c(c1)CCCC2)c1nc2ccc(C)cc2s1	26.0	24.3	46.4	29.2	37.5	.
Cc1ccc(CNc2oc(-c3ccco3)nc2C#N)cc1	11.2	32.3	33.0	-0.2	12.2	.
c1ccc(-c2nc(CSc3n[nH]c(-c4cccs4)n3)cs2)cc1	37.4	27.1	39.3	15.5	42.0*	34.0*
CSC1=NC(C)(C)C=C(/C=C/c2c(Cl)cccc2Cl)N1	35.7	17.7	36.3	28.8	44.1*	25.2
CCCC(=O)Nc1cc(-c2nnc(OC)c3ccccc23)ccc1N1CCCCC1	39.2	-4.6	37.4	26.8	48.8*	26.4
CCn1cc(C(=O)N[C@@H](CCSC)C(=O)NC(C)(C)CO)c(=O)c2cc3c(cc21)OCO3	10.5	13.1	0.0	7.2	-15.0	.
Cc1nc(-c2cccc(S(=O)(=O)N3CC(C)OC(C)C3)c2)cs1 (centres undefined)	6.5	4.5	12.9	-2.4	11.8	.
O=C(Nc1nccs1)c1cncc(Br)c1	-2.7	22.5	11.5	-12.5	18.1	.
Cc1cc(Br)cc2c(C(=O)NCC3CCCO3)cc(-c3cccs3)nc12 (centres undefined)	7.4	16.3	16.8	24.0	31.1	.
Cn1ccsc1=NC(=O)c1ccc(S(C)(=O)=O)c([N+](=O)[O-])c1	30.9	1.1	34.5	3.7	40.1*	27.8*
COc1ccccc1NC(=S)N1CCN(c2cccc(C)c2C)CC1	21.0	-4.0	26.1	-5.1	-3.0	.
O=c1cc(-c2ccco2)oc2c1ccc1ccccc12	15.9	16.9	-11.8	5.7	23.4	.
CCCCCCCCCCCCC/C=C/[C@@H](O)[C@@H](N)CO	22.2	33.8	35.0	.	43.9*	0.9
Cc1ccc(-c2nc(N/N=C/c3cccc([N+](=O)[O-])c3)c3ccccc3n2)cc1	29.9	20.1	24.3	-0.3	33.9	.
O=C(COc1ccccc1)NCC(c1ccco1)N1CCN(c2ccc(F)cc2)CC1 (centres undefined)	24.9	-66.6	46.6	.	41.3*	29.1
Cc1nc(N2CCC(C)CC2)c2c(C)c(C(=O)Nc3ccc4c(c3)OCCO4)sc2n1	16.6	11.6	40.1	24.8	41.5*	12.3
O=Cc1c(NCCN2CCCC2)c2ccccc2[nH]c1=O	-10.2	9.6	7.9	6.9	3.7	.
CC(C)Cn1c(N)c(C(=O)COC(=O)c2ccc(Cl)cc2)c(=O)n(C)c1=O	32.9	13.7	31.3	5.5	31.7	.
Cc1cc(NS(=O)(=O)c2ccc(NC(=O)NC3CCCCC3)cc2)no1	-11.2	-1.5	-2.8	21.8	11.1	.
COc1ccc(NC(=O)c2cc(C)no2)cc1	-8.2	13.0	-3.4	1.2	-2.5	.
FC(F)(F)c1cccc(NC(=S)NCc2ccc(Cl)cc2)c1	39.4	-5.5	8.2	1.3	42.9*	18.4
O=C(CSc1nc(=O)n(CCN2CCOCC2)c2c1CCCC2)Nc1ccc(F)cc1F	-1.5	8.7	3.3	.	-10.6	.
COc1cc(/C=C(\C#N)C(=O)NCc2cccs2)ccc1O	27.8	15.1	30.0	19.6	42.3*	28.5
CCCN1Cc2cccc(C(=O)N3CCN(c4ccc(F)cc4)CC3)c2C1=O	7.8	5.2	6.5	13.7	10.5	.
Oc1ccc(-c2nnc(SCC3CCCCC3)o2)cc1	32.3	5.8	22.2	1.9	43.9*	28.3
COc1ccc(C)cc1S(=O)(=O)N(C)CC(=O)N1CCCCCC1	3.2	-8.8	2.9	1.6	11.6	.
